Results filed as inconclusive are left out. The source made the active and inactive calls. Unless noted, the call rests on the fitted dose curve; in most records, active means well fitted curve in the direction sought with a large enough effect; inconclusive means small, poorly fitted or top-dose-only effect, or another doubt; inactive means no such curve, though single readings can be large; an effect the other way counts as inactive or inconclusive.
Columns and labels:
[1] = qHTS profiling of the MIPE4 collection as inhibitors of Plasmodium falciparum (DD2) proliferation (AID 743345; call rule not given here); conditions: P. falciparum Dd2 in erythrocytes, SYBR Green DNA, 72 h; at 28.5 µM (top of the series) unless noted
In short: (§1)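 Erythrocytes infected with P. falciparum (0.3% parasitemia, 2.5% hematocrit) incubated with compounds 72 h at 37 C, 5% CO2. Lysis with saponin/Triton buffer containing SYBR Green I, overnight at room temperature in the dark; DNA fluorescence (485/535 nm) normalised to 0.29 uM artemisinin and DMSO.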

[2] = qHTS profiling of the MIPE4 collection as inhibitors of Plasmodium falciparum (DD2) proliferation (Rep 2) (AID 743346; call rule not given here); conditions: P. falciparum Dd2 in erythrocytes, SYBR Green DNA, 72 h; at 28.5 µM (top of the series) unless noted
In short: as §1

[3] = qHTS profiling of the MIPE4 collection as inhibitors of Plasmodium falciparum (HB3) proliferation (AID 743347; call rule not given here;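 further: plate controls were DMSO vehicle wells for no effect and artemisinin wells for full effect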); conditions: P. falciparum HB3 in erythrocytes, SYBR Green DNA, 72 h; at 28.5 µM (top of the series) unless noted
In short: as §1

[4] = High-throughput drug toxicity screening in the BPDCN cell line Gen2.2 (AID 1224824; call rule not given here;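 further: cells exposed to compounds for 48 h before reading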); conditions: Gen2.2 BPDCN cells; at 45.8 µM (top of the series) unless noted
In short: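 CellTiter-Glo luminescence read after 48 h compound exposure at 37 C defines viability; percent activity set with DMSO as 100% and bortezomib (9.2 uM final) as 0%. 500 exponentially growing cells per well, RPMI plus 10% FBS.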

[5] = High-throughput drug toxicity screening in the BPDCN cell line Cal-1 (AID 1224825; call rule not given here); conditions: Cal-1 BPDCN cell viability, qHTS; at 45.8 µM (top of the series) unless noted
In short: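 Exponentially growing Cal-1 cells, 500 per well in phenol red-free RPMI with 10% FBS, were exposed to compounds for 48 h at 37 °C, 5% CO2. Viability was read by CellTiter-Glo luminescence and normalised to DMSO (100%) and 9.2 uM bortezomib (0%).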

[6] = qHTS assay for measurement of the activity of small molecule inhibitors on Zika virus induced Caspase-3 activity in human iPSC derived neural progenitor cells (hNPCs) (AID 1224857); further: nearly all actives have a fitted effect of over 65% in size; further: potency means the concentration at half of the fitted maximal effect
In short: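 Quantitative HTS format: human iPSC neural progenitors, 1 h compound pretreatment, ZIKV 2 FFU/cell for 6 h at 37 C. Percent inhibition derived from luminescent caspase-3/7 signal between uninfected and infected controls.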

[7] = qHTS assay for measurement of the activity of small molecule inhibitors on Zika virus induced Caspase-3 activity in human astrocytoma cells (AID 1224859);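 further: plate controls were ZIKV-infected untreated cells for no effect and uninfected cells for full effect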
In short: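 Readout is luminescence from Caspase-Glo 3/7 added after a 6 h ZIKV infection (2 FFU/cell) of compound-pretreated (1 h) SNB-19 cells; data expressed as % inhibition versus uninfected and infected wells.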

[8] = qHTS Screen of the MIPE 4.0 Collection Against Ewings Sarcoma (RDES) (AID 1259252); further: nearly all actives have a fitted effect of over 35% in size; further: potency means the concentration at half of the fitted maximal effect
In short: (§2)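 Compound titrations go onto adherent log-phase cells 4 h after seeding, incubate 48 h at 37C, then CellTiter-Glo luminescence reports viability relative to DMSO and cell-free controls.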

[9] = qHTS Screen of the MIPE 4.0 Collection Against Ewings Sarcoma (TC71) (AID 1259253); further: nearly all actives have a fitted effect of over 40% in size; further: potency means the concentration at half of the fitted maximal effect
In short: as §2

[10] = qHTS Screen of the MIPE 4.0 Collection Against Ewings Sarcoma (EW8) (AID 1259255); further: nearly all actives have a fitted effect of over 35% in size; further: potency means the concentration at half of the fitted maximal effect;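 on viability: 100% = DMSO-treated cells and 0% = medium-only wells without cells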
In short: as §2

[11] = molecular target: T1, Hexokinase-4 (Homo sapiens) + Glucokinase regulatory protein (Homo sapiens) (UniProt P35557+Q14397); assay: qHTS assay for inhibitors of recombinant human GCK-GKRP interaction: Diaphorase-coupled assay (AID 743205)
In short: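 A kinetic fluorescence read (Ex 525/Em 590 nm, every minute for 30 minutes) tracked resorufin from a G6PDH-diaphorase coupled GCK reaction. It contained 10 nM GST-GCK, 10 nM FLAG-GKRP, 5 mM glucose, 0.4 mM ATP in Hepes pH 7.6. Normalized to with/without-enzyme DMSO controls.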

[12] = molecular target: T1, Hexokinase-4 (Homo sapiens) + Glucokinase regulatory protein (Homo sapiens); assay: qHTS assay for inhibitors of recombinant human GCK-GKRP interaction: ADP-Glo assay (AID 743206);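 further: plate controls were DMSO plus enzyme for no effect and no enzyme for full effect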
In short: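 GST-GCK and FLAG-GKRP (15 nM each in the dispensed mix, with 2 uM S6P) react with 0.4 mM ATP and 5 mM glucose (final) in Hepes pH 7.6 for 60 min at room temperature. ADP is measured by ADP-Glo luminescence.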

[13] = molecular target: T1, Hexokinase-4 (Homo sapiens) + Glucokinase regulatory protein (Homo sapiens); assay: qHTS assay for inhibitors of recombinant human GCK-GKRP interaction: HTRF assay (AID 743207);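 further: 0% = DMSO with GCK present and -100% = DMSO wells lacking GCK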
In short: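 After 60 min equilibration at room temperature with anti-FLAG XL665 and anti-GST antibodies, FRET ratio (665/615 nm, excitation 320 nm) was read. Proteins: GST-GCK and FLAG-GKRP, each 5 nM, plus 2 uM S6P, pH 7.1 buffer; GCK-free wells define minimum signal.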

[14] = qHTS Assay for Identifying Gametocytocidal Compounds (AID 743244);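 further: on the % scale 0 is the no-effect control and ±100 the full control effect; actives lower the fluorescent signal which means gametocytes are killed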; conditions: P. falciparum 3D7 stage III-V gametocytes, alamarBlue, 72 h; max response: stronger effect = lower value
In short: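 A resazurin-based viability read-out was applied to mature P. falciparum gametocytes: 72 h compound treatment, then 24 h dye incubation, with falling fluorescence signalling gametocytocidal effect.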

[15] = qHTS profiling of the MIPE4 collection as inhibitors of Plasmodium falciparum (3D7) proliferation (AID 743344; call rule not given here;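 further: scaled between DMSO vehicle wells and 0.29 µM artemisinin as full inhibition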); conditions: P. falciparum 3D7 in erythrocytes, SYBR Green DNA fluorescence, 72 h; at 28.5 µM (top of the series) unless noted
In short: as §1

T1 sequence (P35557 whole entry, looked up): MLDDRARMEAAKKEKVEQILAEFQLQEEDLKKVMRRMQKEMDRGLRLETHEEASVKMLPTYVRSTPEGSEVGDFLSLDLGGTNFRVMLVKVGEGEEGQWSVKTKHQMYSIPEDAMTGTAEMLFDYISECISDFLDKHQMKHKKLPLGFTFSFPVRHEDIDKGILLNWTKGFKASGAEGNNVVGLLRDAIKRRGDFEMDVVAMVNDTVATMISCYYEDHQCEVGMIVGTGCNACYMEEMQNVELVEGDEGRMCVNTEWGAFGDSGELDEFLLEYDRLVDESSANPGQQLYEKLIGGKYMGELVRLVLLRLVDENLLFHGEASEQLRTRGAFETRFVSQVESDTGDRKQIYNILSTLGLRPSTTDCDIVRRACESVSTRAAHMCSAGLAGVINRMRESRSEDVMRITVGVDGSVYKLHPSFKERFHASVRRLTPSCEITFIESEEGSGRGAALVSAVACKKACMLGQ
T1 sequence (Q14397 whole entry, looked up): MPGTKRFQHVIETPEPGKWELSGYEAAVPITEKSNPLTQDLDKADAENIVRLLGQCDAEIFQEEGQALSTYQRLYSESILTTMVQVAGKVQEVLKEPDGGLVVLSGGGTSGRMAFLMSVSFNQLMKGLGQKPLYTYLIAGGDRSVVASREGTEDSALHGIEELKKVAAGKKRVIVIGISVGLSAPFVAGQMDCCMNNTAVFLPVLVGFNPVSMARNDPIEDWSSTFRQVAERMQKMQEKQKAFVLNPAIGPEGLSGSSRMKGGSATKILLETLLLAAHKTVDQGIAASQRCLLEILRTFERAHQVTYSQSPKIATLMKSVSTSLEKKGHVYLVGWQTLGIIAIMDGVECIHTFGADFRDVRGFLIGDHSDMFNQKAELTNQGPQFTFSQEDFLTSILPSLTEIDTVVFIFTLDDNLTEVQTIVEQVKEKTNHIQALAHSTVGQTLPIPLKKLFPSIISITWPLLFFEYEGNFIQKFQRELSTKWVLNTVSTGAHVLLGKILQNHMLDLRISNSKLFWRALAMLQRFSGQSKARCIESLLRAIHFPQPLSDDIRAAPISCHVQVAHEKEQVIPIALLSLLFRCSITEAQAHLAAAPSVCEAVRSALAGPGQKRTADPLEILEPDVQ

Structure (SMILES) | parasite growth remaining, % of DMSO control (lower = more inhibition) [1] | parasite growth, % of control (lower = inhibition) [2] [%] | growth, % of control [3] | cell viability, % of control (lower = more cytotoxic) [4] | viability (% of control) [5] | Potency [6] | Potency [7] | Potency [8] | Potency [9] | Potency [10] | outcome [11] | outcome [12] | outcome [13] | max response [14] | parasite growth, % of DMSO control [15] [%]
O=C(O)C=Cc1ccc(Cn2ccnc2)cc1 | 100% | 96.2 | 95.1% | 243% | 124% | inactive | inactive | inactive | inactive | inactive |  |  |  |  | 
c1cc(N[C@@H]2CCNC2)nc(-c2cnc3ccc(-c4cn[nH]c4)cn23)c1 | 8.57% | 9.64 | 3.77% | 3.68% | 3.36% | inactive | inactive | 16.6 µM (active) | 26.4 µM (active) | 16.6 µM (active) |  |  |  |  | 
Oc1ccc(-c2ccc(-c3cc(Nc4cccc(CNC5CC5)c4)n[nH]3)cc2)c(O)c1 | 13.4% | 20 | 3.25% | 2.13% | 3.58% | inactive | inactive | 1.48 µM (active) | 1.87 µM (active) | 1.87 µM (active) |  |  |  |  | 
O=C(NNC(=O)c1ccc(CNS(=O)(=O)c2ccc(F)c(Cl)c2)cc1)c1ccccc1 |  |  | 588% | 143% | 116% | inactive | inactive | inactive | inactive | inactive |  |  |  |  | 
COc1ccc2cc([S+]([O-])Cc3ncc(C)c(OC)c3C)nc2c1 | 87.1% | 61.5 | 41.2% | 70.5% | 107% | inactive | inactive | inactive |  | inactive | inactive | inactive | inactive | 2.05% (inactive) | 32.2
Cn1cc(-c2ccc3ncc(Cc4ccc5ncccc5c4)n3n2)cn1 | 60.3% | 33.6 |  | 45.5% | 35.3% | inactive | inactive | inactive |  | inactive |  |  |  |  | 26.2
CN1[C@H]2CC(OC(=O)[C@@H](CO)c3ccccc3)C[C@H]1[C@H]1O[C@H]12 (stereo partly specified) |  |  | 107% | 189% [at 23.2 µM] | 107% [at 23.2 µM] | inactive | inactive | inactive | inactive | inactive |  |  |  |  | 
Cc1noc(-c2ccc(CSCCC(=O)O)cc2)c1NC(=O)OC(C)c1ccccc1Cl (stereo unspecified) | 96% | 49.9 | 61.1% | 157% | 103% | inactive | inactive | inactive |  | inactive |  |  |  |  | 41.1
N[C@H]1CN(c2c(F)cc3c(=O)c(C(=O)O)cn(C4C[C@@H]4F)c3c2Cl)CC12CC2 (stereo partly specified) | 24.5% | 27.8 |  | 92.2% | 92.9% | inactive | inactive | inactive |  | inactive |  |  |  |  | 20.3
COc1cccc2c1C(=O)c1c(O)c3c(c(O)c1C2=O)C[C@@](O)(C(C)=O)C[C@H]3O[C@H]1C[C@H](N)[C@H](O)[C@H](C)O1 | 5.82% | 6.6 | 6.78% | 3.75% | 3.72% | inactive | inactive | 0.0418 µM (active) |  | 0.0526 µM (active) |  |  |  |  | 13.5
Cn1cc(C[C@@H](N)C(=O)O)c2ccccc21 | 82.7% [at 9.64 µM] |  | 98.8% [at 9.64 µM] | 152% [at 23.2 µM] | 126% [at 23.2 µM] | inactive | inactive | inactive | inactive | inactive |  |  |  |  | 
CC(C)N(CC[C@H](c1ccccc1)c1cc(CO)ccc1O)C(C)C |  | 26.5 | 103% | 145% | 101% | inactive | inactive | inactive | inactive | inactive |  |  |  |  | 
O=C1NCCc2[nH]c(-c3ccncc3)cc21 | 39% | 17.3 | 5.62% | 3.21% | 12.4% | inactive | inactive | 3.32 µM (active) | 2.64 µM (active) | 3.32 µM (active) |  |  |  |  | 
COc1cc(O)c2c(c1)C1OC1C[C@H](O)[C@H](O)C(=O)C=CC[C@H](C)OC2=O (stereo partly specified) | 10.6% | 6.84 | 2.42% | 3.33% | 5.65% | inactive | inactive | 16.6 µM (active) |  | 7.43 µM (active) |  |  |  |  | 5.71
COc1cc(OC)cc(-c2ccc3ncc4ccc(=O)n(-c5ccc(N6CCNCC6)c(C(F)(F)F)c5)c4c3c2)c1 | 5.58% | 18.6 | 9.36% | 13.6% | 5.34% | inactive | inactive | 2.96 µM (active) |  | 4.18 µM (active) |  |  |  |  | 5.19
CNC(=O)Nc1ccc(-c2nc(N3CC4CCC(C3)O4)c3cnn(C4CCC5(CC4)OCCO5)c3n2)cc1 | 7.38% | 8.34 | 3.02% | 17.6% | 8.62% | inactive | inactive | 0.0469 µM (active) | 0.0132 µM (active) | 0.0132 µM (active) |  |  |  |  | 
O=S(=O)(O)CCSSCCS(=O)(=O)O | 89% | 69.9 | 76% | 33.7% | 35.3% | 29.6 µM (active) | inactive | inactive | inactive | inactive |  |  |  |  | 
CCC[C@H]1C[C@H](C(=O)N[C@@H]([C@@H]2O[C@@H](SC)[C@@H](O)[C@@H](O)[C@@H]2O)[C@H](C)Cl)N(C)C1 | 36% | 24.6 | 25.3% | 155% | 128% | inactive | inactive | inactive | inactive | inactive |  |  |  |  | 

Reference: PubChem BioAssay (NCATS)
